# The supplement of paper PMC8728848
# This is one part of a sample in which the strongest signals are shown more often than they occur.
# Columns and labels:
# Test in all cases: glycan array binding signal (z-score within array); higher = stronger binding
# Settings in all cases: glycan notation: IUPAC condensed, linker removed
# Fuc(a1-2)GlcNAc = biological target: Fuc(a1-2)GlcNAc
# How it was run: (§1)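 The Consortium for Functional Glycomics database supplied 3228 glycan arrays, of which those lacking an available protein sequence were dropped. The binding signal, a within-array Z-score, was averaged across arrays of the same protein sequence and across linkers. Negative scores can be read as non-binding.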
# [1] = biological target: Fuc(a1-2)[GalNAc(a1-3)]Gal(b1-4)Glc
# How it was run: as §1
# [2] = biological target: Gal(a1-3)[Gal(a1-4)]Gal(b1-4)GlcNAc
# How it was run: as §1
# [3] = biological target: Gal(b1-3)[Neu5Ac(b2-6)]GalNAc
# How it was run: as §1
# Gal(b1-4)GlcNAc = biological target: Gal(b1-4)GlcNAc
# How it was run: as §1
# [4] = biological target: Gal(b1-4)GlcNAc(b1-2)Man(a1-3)[Gal(b1-4)GlcNAc(b1-2)Man(a1-6)]Man(b1-4)GlcNAc(b1-4)GlcNAc
# How it was run: as §1
# [5] = biological target: Gal(b1-4)GlcNAc(b1-3)Gal(b1-4)GlcNAc(b1-3)Gal(b1-4)GlcNAc
# How it was run: as §1
# [6] = biological target: Gal(b1-4)GlcNAc(b1-3)GalNAc
# How it was run: as §1
# [7] = biological target: Gal(b1-4)GlcNAc(b1-3)[Gal(b1-4)GlcNAc(b1-6)]GalNAc
# How it was run: as §1
# [8] = biological target: Gal(b1-4)GlcNAc(b1-6)[Gal(b1-3)]GalNAc
# How it was run: as §1
# GalNAc(a1-3)GalNAc = biological target: GalNAc(a1-3)GalNAc
# How it was run: as §1
# [9] = biological target: GalNAc(b1-3)Gal(a1-4)Gal(b1-4)GlcNAc
# How it was run: as §1
# Glc(b1-6)Glc = biological target: Glc(b1-6)Glc
# How it was run: as §1
# [10] = biological target: GlcNAc(b1-3)Gal(b1-4)GlcNAc
# How it was run: as §1
# [11] = biological target: GlcNAc(b1-4)GlcNAc(b1-4)GlcNAc(b1-4)GlcNAc(b1-4)GlcNAc(b1-4)GlcNAc
# How it was run: as §1
# GlcNAc(b1-6)GalNAc = biological target: GlcNAc(b1-6)GalNAc
# How it was run: as §1
# [12] = biological target: Man(a1-2)Man(a1-2)Man(a1-3)Man
# How it was run: as §1
# [13] = biological target: Neu5Ac(a2-3)Gal(b1-4)GlcNAc(b1-3)Gal(b1-4)GlcNAc
# How it was run: as §1
# [14] = biological target: Neu5Ac(a2-3)Gal(b1-4)[Fuc(a1-3)]GlcNAc6S
# How it was run: as §1
# Neu5Ac(a2-3)GalNAc = biological target: Neu5Ac(a2-3)GalNAc
# How it was run: as §1
# [15] = biological target: Neu5Ac(a2-3)GalNAc(b1-4)GlcNAc
# How it was run: as §1
# [16] = biological target: Neu5Ac(a2-8)Neu5Ac(a2-8)Neu5Ac(a2-3)[GalNAc(b1-4)]Gal(b1-4)Glc
# How it was run: as §1
# Neu5Gc(a2-3)Gal(b1-4)Glc = biological target: Neu5Gc(a2-3)Gal(b1-4)Glc
# How it was run: as §1
# Neu5Gc(a2-6)GalNAc = biological target: Neu5Gc(a2-6)GalNAc
# How it was run: as §1
# Fuc(a1-2)[Gal(a1-3)]Gal = biological target: Fuc(a1-2)[Gal(a1-3)]Gal
# How it was run: as §1
# Fuc(a1-3)GlcNAc = biological target: Fuc(a1-3)GlcNAc
# How it was run: as §1
# [17] = biological target: Gal(b1-3)[Neu5Ac(a2-6)]GalNAc
# How it was run: as §1
# [18] = biological target: Gal(b1-4)GlcNAc(b1-6)GalNAc
# How it was run: as §1
# Glc(b1-4)Glc = biological target: Glc(b1-4)Glc
# How it was run: as §1
# [19] = biological target: GlcNAc(b1-4)[GlcNAc(b1-6)]GalNAc
# How it was run: as §1
# [20] = biological target: Man(a1-2)Man(a1-6)[Man(a1-3)]Man(a1-6)[Man(a1-2)Man(a1-2)Man(a1-3)]Man(b1-4)GlcNAc(b1-4)GlcNAc
# How it was run: as §1
# [21] = biological target: Neu5Ac(a2-3)Gal(b1-3)GalNAc
# How it was run: as §1
# [22] = biological target: Neu5Ac(a2-3)Gal(b1-3)[Neu5Ac(a2-6)]GalNAc
# How it was run: as §1
# [23] = biological target: Neu5Ac(a2-6)Gal(b1-4)GlcNAc
# How it was run: as §1
# [24] = biological target: Neu5Ac(a2-8)Neu5Ac(a2-3)Gal(b1-4)Glc
# How it was run: as §1
# [25] = biological target: Neu5Ac9Ac(a2-6)Gal(b1-4)GlcNAc
# How it was run: as §1
binder,measurement,setting,value
"RSVL (Crotalus atrox), P21963 (protein) NNCPLDWLPMNGLCYKIFNQLKTWEDAEMFCRKYKPGCHLASFHRYGESLEIAEYISDYHKGQENVWIGLRDKKKDFSWEWTDRSCTDYLTWDKNQPDHYQNKEFCVELVSLTGYRLWNDQVCESKDAFLCQCKF",glycan array binding signal (z-score),Fuc(a1-2)GlcNAc,-0.364
same,glycan array binding signal (z-score),[1],1.84
same,glycan array binding signal (z-score),[2],5.83
same,glycan array binding signal (z-score),[3],0.952
same,glycan array binding signal (z-score),Gal(b1-4)GlcNAc,0.686
same,glycan array binding signal (z-score),[4],1.49
same,glycan array binding signal (z-score),[5],-0.23
same,glycan array binding signal (z-score),[6],-0.171
same,glycan array binding signal (z-score),[7],5.41
same,glycan array binding signal (z-score),[8],5.05
same,glycan array binding signal (z-score),GalNAc(a1-3)GalNAc,4.76
same,glycan array binding signal (z-score),[9],0.559
same,glycan array binding signal (z-score),Glc(b1-6)Glc,-0.364
same,glycan array binding signal (z-score),[10],-0.369
same,glycan array binding signal (z-score),[11],-0.369
same,glycan array binding signal (z-score),GlcNAc(b1-6)GalNAc,1.02
same,glycan array binding signal (z-score),[12],-0.367
same,glycan array binding signal (z-score),[13],-0.365
same,glycan array binding signal (z-score),[14],-0.345
same,glycan array binding signal (z-score),Neu5Ac(a2-3)GalNAc,-0.367
same,glycan array binding signal (z-score),[15],-0.342
same,glycan array binding signal (z-score),[16],-0.362
same,glycan array binding signal (z-score),Neu5Gc(a2-3)Gal(b1-4)Glc,-0.365
same,glycan array binding signal (z-score),Neu5Gc(a2-6)GalNAc,-0.366
"TES70 (Toxocara canis), Q9XYV5 (protein) MISVVLVAIALQISGSYAGACNSINDCGLFETCVNNMCVPDNMGCPMPCQAGQVCVPPNCVAAPAPQPVTTTTAAATTTTSARGRCNANAQCGAFEVCVNGMCQPNNAGCNPPCAANQVCVAPNCVPAPIPPPAQSTTTAPATTRAPPSCPPSWSPFSGHCYYVAVGSFLFNQASDWCTQTNSRPVWFDQSNVGTFGAELYFINVLAASRGVQTYWLGLNRQFGQWVWTNGSPLIFSNWRGSEPDGCCGGNVTCALVNYANPFGQWDDAGCGNIWRNPQGFICKKPLA",glycan array binding signal (z-score),Fuc(a1-2)[Gal(a1-3)]Gal,-0.052
same,glycan array binding signal (z-score),Fuc(a1-3)GlcNAc,-0.169
same,glycan array binding signal (z-score),[17],0.002
same,glycan array binding signal (z-score),[18],0.229
same,glycan array binding signal (z-score),Glc(b1-4)Glc,-0.156
same,glycan array binding signal (z-score),[19],0.013
same,glycan array binding signal (z-score),[20],-0.137
same,glycan array binding signal (z-score),[21],0.672
same,glycan array binding signal (z-score),[22],-0.065
same,glycan array binding signal (z-score),[23],6.41
same,glycan array binding signal (z-score),[24],-0.14
same,glycan array binding signal (z-score),[25],-0.172
